For assay [1], the target named is Tyrosine-protein kinase SYK (Homo sapiens) (UniProt P43405). To be noted: at 1 µM.
In assay [2] the target is T1, Tyrosine-protein kinase Tec (Homo sapiens) (UniProt P42680).
T1 sequence (whole entry): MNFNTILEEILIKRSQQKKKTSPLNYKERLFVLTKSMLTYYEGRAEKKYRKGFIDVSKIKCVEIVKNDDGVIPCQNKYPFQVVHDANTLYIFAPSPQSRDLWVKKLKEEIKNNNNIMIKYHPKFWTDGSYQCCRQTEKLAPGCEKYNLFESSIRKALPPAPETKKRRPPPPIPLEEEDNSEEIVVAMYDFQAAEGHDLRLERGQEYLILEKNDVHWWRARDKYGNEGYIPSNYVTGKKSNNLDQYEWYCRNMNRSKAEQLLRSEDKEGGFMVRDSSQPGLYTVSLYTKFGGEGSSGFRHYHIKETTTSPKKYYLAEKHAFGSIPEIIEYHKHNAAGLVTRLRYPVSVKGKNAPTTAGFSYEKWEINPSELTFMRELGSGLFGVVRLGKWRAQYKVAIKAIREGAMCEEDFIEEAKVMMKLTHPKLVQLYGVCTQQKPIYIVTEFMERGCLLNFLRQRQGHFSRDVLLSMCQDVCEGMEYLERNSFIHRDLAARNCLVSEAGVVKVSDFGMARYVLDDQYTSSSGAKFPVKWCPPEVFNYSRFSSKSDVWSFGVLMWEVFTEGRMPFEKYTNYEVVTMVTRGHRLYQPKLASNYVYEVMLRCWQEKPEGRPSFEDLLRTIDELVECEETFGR
As to conditions: at 0.1 µM.

In assay [3] the target is T1, Tyrosine-protein kinase Tec (Homo sapiens). As to conditions: at 1 µM.
The target of assay [4] is Angiopoietin-1 receptor (Homo sapiens) (UniProt Q02763). To be noted: at 0.1 µM.
Assay [5] has the same target. As to conditions: at 1 µM.
Assay [6] addresses T2, Non-receptor tyrosine-protein kinase TNK1 (Homo sapiens) (UniProt Q13470).
T2 sequence (whole entry): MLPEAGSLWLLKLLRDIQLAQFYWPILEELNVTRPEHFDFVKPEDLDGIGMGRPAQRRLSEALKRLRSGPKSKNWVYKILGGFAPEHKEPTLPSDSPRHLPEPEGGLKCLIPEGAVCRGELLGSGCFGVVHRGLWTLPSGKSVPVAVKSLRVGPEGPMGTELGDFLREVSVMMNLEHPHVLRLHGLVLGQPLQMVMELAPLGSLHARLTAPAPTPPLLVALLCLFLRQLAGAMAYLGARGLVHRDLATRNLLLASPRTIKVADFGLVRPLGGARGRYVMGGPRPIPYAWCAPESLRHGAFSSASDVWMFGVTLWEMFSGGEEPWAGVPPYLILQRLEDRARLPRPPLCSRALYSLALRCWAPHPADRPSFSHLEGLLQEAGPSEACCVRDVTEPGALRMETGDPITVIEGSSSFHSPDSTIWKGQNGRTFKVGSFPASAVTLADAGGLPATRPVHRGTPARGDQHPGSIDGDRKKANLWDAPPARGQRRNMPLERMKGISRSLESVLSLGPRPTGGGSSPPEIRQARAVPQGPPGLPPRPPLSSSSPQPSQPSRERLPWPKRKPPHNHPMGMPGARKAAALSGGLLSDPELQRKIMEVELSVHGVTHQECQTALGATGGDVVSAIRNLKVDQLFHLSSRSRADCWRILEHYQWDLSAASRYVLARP
To be noted: at 0.1 µM.

Assay [7] addresses T2, Non-receptor tyrosine-protein kinase TNK1 (Homo sapiens). As to conditions: at 1 µM.
Assay [8] deals with Activated CDC42 kinase 1 (Homo sapiens) (UniProt Q07912). As to conditions: at 0.1 µM.
Assay [9] shares this target. To be noted: at 1 µM.
Assay [10] deals with High affinity nerve growth factor receptor (Homo sapiens) (UniProt P04629). As to conditions: at 0.1 µM.
Assay [11] shares this target. To be noted: at 1 µM.
Assay [12] concerns the target BDNF/NT-3 growth factors receptor (Homo sapiens) (UniProt Q16620). To be noted: at 0.1 µM.
Assay [13] has the same target. As to conditions: at 1 µM.
Assay [14] deals with NT-3 growth factor receptor (Homo sapiens) (UniProt Q16288). To be noted: at 0.1 µM.
For assay [15] the target is unchanged. To be noted: at 1 µM.
For assay [16], the target named is T3, Tyrosine-protein kinase TXK (Homo sapiens) (UniProt P42681).
T3 sequence (whole entry): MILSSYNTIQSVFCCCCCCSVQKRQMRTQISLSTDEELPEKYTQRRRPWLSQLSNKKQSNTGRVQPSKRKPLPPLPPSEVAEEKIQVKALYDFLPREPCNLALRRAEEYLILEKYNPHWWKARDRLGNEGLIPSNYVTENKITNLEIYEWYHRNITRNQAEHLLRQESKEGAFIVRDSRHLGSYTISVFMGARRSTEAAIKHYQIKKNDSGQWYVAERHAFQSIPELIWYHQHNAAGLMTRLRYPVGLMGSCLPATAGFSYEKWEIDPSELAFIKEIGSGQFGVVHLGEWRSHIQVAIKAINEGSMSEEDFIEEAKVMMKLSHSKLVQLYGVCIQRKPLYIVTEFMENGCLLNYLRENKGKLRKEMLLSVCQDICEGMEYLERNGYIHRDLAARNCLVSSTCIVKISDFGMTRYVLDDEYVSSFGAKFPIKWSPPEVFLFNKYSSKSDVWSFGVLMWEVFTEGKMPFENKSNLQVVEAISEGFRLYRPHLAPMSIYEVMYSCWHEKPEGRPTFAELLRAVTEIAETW
As to conditions: at 0.1 µM.

The target of assay [17] is T3, Tyrosine-protein kinase TXK (Homo sapiens). To be noted: at 1 µM.
Assay [18] has as its target Non-receptor tyrosine-protein kinase TYK2 (Homo sapiens) (UniProt P29597). To be noted: at 0.1 µM.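 Note: each value is a mean of the inhibition readings.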
Assay [19] addresses T4, Dual specificity protein kinase TTK (Homo sapiens) (UniProt P33981).
T4 sequence (whole entry): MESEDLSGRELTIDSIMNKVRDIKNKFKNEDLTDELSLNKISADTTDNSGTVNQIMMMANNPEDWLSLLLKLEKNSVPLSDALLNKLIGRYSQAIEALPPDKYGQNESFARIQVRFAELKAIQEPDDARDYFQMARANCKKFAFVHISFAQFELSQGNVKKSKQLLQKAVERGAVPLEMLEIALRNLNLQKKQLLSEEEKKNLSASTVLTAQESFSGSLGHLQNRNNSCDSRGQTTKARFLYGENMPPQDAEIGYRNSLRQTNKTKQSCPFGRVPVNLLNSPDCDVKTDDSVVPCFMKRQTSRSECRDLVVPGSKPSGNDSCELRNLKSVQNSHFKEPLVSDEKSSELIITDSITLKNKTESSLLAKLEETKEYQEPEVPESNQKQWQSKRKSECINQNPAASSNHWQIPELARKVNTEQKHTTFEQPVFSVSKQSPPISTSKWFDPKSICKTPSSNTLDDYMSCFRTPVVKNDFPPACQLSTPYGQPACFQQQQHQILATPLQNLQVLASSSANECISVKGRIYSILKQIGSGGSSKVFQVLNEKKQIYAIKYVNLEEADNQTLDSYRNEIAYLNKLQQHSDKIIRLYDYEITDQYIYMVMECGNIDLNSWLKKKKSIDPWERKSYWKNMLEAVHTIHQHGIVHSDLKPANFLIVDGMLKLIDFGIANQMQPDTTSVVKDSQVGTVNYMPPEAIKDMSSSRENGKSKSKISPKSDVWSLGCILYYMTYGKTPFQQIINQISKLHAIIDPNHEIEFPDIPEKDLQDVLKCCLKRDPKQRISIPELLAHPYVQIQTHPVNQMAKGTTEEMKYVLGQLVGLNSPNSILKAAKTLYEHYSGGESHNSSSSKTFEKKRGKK
As to conditions: at 1 µM.

The target of assay [20] is T5, Aurora kinase A (Homo sapiens) (UniProt O14965).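 Note: each reported value is a mean percent inhibition of Aurora-A.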
T5 sequence (whole entry): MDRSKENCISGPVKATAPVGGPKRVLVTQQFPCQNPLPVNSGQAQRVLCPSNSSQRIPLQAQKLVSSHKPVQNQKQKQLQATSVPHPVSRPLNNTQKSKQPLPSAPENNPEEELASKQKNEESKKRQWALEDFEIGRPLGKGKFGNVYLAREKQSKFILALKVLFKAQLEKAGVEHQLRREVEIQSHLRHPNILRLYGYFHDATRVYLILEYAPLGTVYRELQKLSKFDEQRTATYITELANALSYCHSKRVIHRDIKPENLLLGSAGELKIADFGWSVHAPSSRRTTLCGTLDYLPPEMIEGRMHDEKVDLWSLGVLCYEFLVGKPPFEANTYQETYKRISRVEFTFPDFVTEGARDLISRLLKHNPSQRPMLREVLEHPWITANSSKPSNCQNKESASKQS
To be noted: at 0.1 µM.

Chain of Activated CDC42 kinase 1 (Homo sapiens) (Q07912 whole entry, looked up): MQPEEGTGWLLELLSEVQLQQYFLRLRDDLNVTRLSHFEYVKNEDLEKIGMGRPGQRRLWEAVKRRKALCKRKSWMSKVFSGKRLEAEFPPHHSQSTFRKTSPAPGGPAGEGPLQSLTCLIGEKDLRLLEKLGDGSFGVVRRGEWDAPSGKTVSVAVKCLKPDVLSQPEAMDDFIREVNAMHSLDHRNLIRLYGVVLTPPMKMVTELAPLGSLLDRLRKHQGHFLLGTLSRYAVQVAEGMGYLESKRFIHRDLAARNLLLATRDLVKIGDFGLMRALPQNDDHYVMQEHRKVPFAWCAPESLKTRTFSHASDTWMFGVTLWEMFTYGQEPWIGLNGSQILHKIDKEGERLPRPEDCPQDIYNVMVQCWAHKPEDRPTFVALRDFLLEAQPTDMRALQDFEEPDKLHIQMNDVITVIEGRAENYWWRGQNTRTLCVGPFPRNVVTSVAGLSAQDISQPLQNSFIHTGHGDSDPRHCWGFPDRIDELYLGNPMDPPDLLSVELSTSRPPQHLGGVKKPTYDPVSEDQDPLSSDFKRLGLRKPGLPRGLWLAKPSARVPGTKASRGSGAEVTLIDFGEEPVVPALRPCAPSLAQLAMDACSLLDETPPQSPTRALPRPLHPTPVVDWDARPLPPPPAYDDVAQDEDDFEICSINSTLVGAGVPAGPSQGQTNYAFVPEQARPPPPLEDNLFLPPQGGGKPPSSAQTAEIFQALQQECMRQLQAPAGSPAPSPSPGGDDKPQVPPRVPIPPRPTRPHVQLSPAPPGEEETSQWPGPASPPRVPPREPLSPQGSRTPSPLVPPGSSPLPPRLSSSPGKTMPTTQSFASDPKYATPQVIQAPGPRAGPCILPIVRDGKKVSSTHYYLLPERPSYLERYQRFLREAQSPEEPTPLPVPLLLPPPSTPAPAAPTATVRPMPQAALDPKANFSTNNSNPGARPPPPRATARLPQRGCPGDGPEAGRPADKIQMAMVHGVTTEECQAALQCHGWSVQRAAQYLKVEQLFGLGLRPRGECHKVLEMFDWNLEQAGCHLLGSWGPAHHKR
Chain of NT-3 growth factor receptor (Homo sapiens) (Q16288 32-839 limits assumed): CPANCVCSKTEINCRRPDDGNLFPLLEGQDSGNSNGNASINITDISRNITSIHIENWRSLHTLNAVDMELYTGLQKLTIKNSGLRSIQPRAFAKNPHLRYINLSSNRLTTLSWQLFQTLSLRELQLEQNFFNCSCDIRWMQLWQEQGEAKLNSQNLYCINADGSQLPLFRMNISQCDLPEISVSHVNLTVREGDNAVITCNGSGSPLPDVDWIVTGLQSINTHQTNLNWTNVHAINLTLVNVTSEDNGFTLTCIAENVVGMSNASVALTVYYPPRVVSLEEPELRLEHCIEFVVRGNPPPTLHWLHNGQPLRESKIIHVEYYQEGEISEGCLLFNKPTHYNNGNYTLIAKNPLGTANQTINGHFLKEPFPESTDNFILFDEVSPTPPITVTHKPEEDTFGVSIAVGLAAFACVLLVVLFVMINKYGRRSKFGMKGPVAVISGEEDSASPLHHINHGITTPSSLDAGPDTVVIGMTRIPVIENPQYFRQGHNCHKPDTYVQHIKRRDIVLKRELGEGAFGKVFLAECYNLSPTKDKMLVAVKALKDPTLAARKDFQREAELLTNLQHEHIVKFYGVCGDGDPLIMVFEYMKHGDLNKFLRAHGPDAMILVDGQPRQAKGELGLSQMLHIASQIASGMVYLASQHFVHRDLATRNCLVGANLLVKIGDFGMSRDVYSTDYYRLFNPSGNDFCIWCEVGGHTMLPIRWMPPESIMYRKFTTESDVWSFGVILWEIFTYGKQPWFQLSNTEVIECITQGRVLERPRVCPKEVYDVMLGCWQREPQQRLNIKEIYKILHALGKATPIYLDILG
Chain of Non-receptor tyrosine-protein kinase TYK2 (Homo sapiens) (P29597 whole entry): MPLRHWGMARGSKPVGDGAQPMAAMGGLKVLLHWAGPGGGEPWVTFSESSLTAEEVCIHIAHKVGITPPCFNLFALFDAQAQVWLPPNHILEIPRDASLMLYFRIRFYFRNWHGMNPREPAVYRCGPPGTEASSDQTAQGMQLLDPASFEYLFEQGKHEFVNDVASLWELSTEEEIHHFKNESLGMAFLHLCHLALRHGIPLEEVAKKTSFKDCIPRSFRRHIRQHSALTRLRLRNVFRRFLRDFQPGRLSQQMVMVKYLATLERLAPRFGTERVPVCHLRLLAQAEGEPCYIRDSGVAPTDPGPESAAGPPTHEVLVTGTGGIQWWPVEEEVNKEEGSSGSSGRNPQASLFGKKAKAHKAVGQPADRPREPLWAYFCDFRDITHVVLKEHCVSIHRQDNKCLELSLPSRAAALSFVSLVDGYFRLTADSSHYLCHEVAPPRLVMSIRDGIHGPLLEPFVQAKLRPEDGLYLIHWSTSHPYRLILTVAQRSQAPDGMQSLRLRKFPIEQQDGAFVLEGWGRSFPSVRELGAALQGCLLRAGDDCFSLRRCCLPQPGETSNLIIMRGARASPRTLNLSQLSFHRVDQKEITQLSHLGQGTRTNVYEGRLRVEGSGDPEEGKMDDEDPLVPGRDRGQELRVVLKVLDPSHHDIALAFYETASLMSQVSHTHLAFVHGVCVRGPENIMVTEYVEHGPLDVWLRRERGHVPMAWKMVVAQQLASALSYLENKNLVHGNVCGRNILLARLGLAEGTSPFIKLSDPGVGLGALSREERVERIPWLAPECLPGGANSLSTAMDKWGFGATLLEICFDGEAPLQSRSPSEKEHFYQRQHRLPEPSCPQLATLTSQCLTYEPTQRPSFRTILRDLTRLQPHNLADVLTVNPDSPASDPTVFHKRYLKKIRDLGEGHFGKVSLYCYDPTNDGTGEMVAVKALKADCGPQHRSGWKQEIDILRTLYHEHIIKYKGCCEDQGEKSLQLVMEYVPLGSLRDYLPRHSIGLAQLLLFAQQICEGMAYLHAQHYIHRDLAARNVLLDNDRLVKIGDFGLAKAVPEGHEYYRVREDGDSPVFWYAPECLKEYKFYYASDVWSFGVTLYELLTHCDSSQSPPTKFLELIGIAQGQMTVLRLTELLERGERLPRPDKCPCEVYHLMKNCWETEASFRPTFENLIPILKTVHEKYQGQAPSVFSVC
Chain of High affinity nerve growth factor receptor (Homo sapiens) (P04629 33-796 limits assumed): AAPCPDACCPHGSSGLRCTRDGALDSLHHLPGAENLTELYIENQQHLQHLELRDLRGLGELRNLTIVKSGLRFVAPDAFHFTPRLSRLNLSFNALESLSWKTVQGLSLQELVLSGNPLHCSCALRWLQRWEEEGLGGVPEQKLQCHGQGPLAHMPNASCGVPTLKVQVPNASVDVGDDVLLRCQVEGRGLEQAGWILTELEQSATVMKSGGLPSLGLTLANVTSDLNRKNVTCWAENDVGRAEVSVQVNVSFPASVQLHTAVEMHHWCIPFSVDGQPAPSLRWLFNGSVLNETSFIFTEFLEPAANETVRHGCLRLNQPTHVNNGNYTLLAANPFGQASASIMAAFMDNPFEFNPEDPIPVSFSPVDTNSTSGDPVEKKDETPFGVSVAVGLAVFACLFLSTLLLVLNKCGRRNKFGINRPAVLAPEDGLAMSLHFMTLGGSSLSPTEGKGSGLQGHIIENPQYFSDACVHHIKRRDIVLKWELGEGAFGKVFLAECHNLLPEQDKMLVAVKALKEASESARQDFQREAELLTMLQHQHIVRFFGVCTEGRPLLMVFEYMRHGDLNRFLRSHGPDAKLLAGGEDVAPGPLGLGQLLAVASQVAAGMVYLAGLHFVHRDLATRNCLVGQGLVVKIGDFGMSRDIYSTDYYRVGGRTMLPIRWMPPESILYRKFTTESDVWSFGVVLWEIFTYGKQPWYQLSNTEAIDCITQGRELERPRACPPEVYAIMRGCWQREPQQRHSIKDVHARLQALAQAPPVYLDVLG
Chain of Angiopoietin-1 receptor (Homo sapiens) (Q02763 whole entry): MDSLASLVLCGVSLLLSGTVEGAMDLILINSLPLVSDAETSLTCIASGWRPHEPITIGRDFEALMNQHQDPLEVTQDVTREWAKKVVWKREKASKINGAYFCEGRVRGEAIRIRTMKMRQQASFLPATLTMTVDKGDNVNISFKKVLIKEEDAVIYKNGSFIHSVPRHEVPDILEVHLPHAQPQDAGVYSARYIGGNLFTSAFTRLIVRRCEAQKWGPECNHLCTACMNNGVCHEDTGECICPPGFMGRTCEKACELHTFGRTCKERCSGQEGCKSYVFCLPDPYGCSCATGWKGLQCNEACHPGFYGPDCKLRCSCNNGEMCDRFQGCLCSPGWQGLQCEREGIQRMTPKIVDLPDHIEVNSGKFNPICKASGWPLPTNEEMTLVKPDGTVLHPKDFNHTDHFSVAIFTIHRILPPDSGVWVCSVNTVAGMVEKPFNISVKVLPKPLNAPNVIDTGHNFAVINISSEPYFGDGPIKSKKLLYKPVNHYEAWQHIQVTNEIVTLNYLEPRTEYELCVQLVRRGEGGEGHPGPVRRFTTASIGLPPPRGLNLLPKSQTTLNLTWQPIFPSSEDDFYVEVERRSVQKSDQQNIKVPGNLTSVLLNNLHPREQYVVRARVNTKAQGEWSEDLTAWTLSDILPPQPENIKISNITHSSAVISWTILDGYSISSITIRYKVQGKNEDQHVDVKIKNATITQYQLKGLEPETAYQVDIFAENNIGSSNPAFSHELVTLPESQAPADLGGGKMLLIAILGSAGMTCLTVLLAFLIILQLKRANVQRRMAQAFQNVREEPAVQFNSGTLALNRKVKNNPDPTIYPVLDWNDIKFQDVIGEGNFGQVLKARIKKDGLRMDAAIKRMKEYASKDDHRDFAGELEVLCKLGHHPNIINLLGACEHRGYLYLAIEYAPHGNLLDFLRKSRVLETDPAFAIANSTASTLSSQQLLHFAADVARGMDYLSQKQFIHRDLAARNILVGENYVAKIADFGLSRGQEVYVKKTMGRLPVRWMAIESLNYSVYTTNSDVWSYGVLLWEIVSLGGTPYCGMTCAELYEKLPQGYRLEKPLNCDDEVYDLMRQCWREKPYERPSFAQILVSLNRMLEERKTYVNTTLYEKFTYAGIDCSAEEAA

By inhibition is commonly meant the drop in the measured response relative to a control, in per cent. For the molecule `Fc1ccc(-c2ncn(C3CCNCC3)c2-c2ccnc(Oc3ccc(Oc4ccccc4)cc3)n2)cc1`, the inhibition came to 3.37% in assay [1]; 7.61% in [2]; 3.11% in [3]; 3.79% in assay [4]; 4.32% in [5]; 2.72% in [6]. The inhibition worked out at 0.92% in assay [7]; 0.73% in [8]; 1.8% in assay [9]; 3.4% in assay [10]; 5.66% in assay [11]; 2.54% in assay [12]. Besides, the inhibition in assay [13] is 2.27%; in [14], 2.44%; in assay [15], 1.66%; in assay [16], 8.91%; in assay [17], 5.95%; in assay [18] it was -1.07%. In addition, the inhibition in [19] was 7.56%; in assay [20], 2.89%.
Regarding `O=C(Nc1n[nH]c2nc(-c3ccc(O)cc3)c(Br)cc12)C1CC1`, the inhibition in assay [1] was determined as 0.18%; in [2] it was 6.51%; in assay [3], 14.4%; in assay [4], 5.98%; in assay [5], 26.2%; in assay [6] it was 4.45%. Besides, the inhibition in [7] came out at 20.4%; in assay [8], 1.69%; in [9], 3.9%; in assay [10] it was 4.06%; in assay [11] it was 12.3%; in assay [12] it was 5.55%. In addition, the inhibition was 14.5% in assay [13]; 5.79% in [14]; 16.4% in assay [15]; 4.99% in assay [16]; 9.15% in [17]; -1.54% in [18]. For the same molecule, the inhibition worked out at 15.3% in [19] and 5.34% in assay [20].
Take `Nc1nccc(-c2c(-c3ccc(F)cc3)ncn2C2CCC(O)CC2)n1` (stereo not given): the inhibition in assay [1] is 4.19%; in [2], -0.76%; in [3], 5.34%; in [4], -0.11%; in assay [5], 4.5%; in [6], -3.34%. The inhibition was 8.33% in assay [7]; -0.32% in assay [8]; 0.4% in [9]; 0.87% in assay [10]; -0.08% in [11]; 1.41% in assay [12]. Moreover, the inhibition in assay [13] was 5.91%; in assay [14] it was 2%; in assay [15], 11.3%; in [16] it was 1.58%; in assay [17], 19.2%; in assay [18] it was -2.03%. The inhibition is -0.22% in assay [19] and -2.33% in assay [20].

The record behind these values is ChEMBL document CHEMBL1961873, “Compounds: GSK PKIS; Assays: Nanosyn kinase panel” (2012).
